Screens deposited in PubChem by several laboratories.
Sampled rows, rich in hits. Any-hit rate of the full collection: about 4.3%.
esBAF inh = Bmi1 luciferase reporter increase in mESCs, primary screen, esBAF inhibitor project, mouse ES cells, Bmi1 luciferase knock-in, single point. 24 h; 100% = twice the neutral-well signal. reporter increase, % at 12.5 µM. 350,000 compounds, 2% hits. AID 602393, 2012; in the data active means activation above about 40%; inconclusive means no clear call, values can overlap the other calls;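 further: a rise in the Bmi1 reporter signal indicates esBAF inhibition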
HSF1 inh = HSF1 inhibitors in luciferase reporter cells, primary screen, cell-based, NIH3T3, luminescence. NIH3T3-HGL HSE-luciferase, MG132-induced, luminescence 8 h; hits give low values. activity change, negative = inhibition, % at 7.5 µM (by protocol). 300,000 compounds, 0.77% hits. AID 2098, 2009;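 active means more than half of replicate wells show activity change below -50%, luminescence cut by over half; inconclusive means some wells, but at most half, below -50%; inactive means no replicate well below -50%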;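 further: luciferase reports HSF-1 transcriptional activity via heat shock element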
SMARCA2 act = SMARCA2 (BRM) function activators, primary screen, cell-based, luminescence, high throughput; MG213 cells, MMTV-luciferase reporter, dexamethasone, overnight; activation, % at 9.1 µM; 370,000 compounds, 1% hits; AID 652017, 2013; in the data active means activation above about 7.8%
HSF1 activator = HSF-1 activators, primary screen, NIH3T3-HGL cells, MG132 stress, luminescence, single point; NIH3T3-HGL HSF-1 luciferase reporter, 8 h; 100% = twice DMSO control signal; activation, % at 9 µM; 300,000 compounds, 1.7% hits; AID 504408, 2011;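 active means mean replicate activation of at least 50% with a set share of replicates each reaching 50%; inconclusive means only one of those two conditions met; inactive means mean below 50% and too few replicates reaching it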
Wnt bcat act = Wnt/beta-catenin pathway activators, primary screen, cell-based, plate reader, single point | Wnt/beta-catenin reporter cell assay, activator | activation, % at 9.35 µM | 300,000 compounds, 1.2% hits | AID 743398, 2014; in the data active means activation above about 30%, passing the limit was not always enough; inconclusive means no clear call, values can overlap the other calls
MITF TRPM1 HTS = activators of MITF-driven TRPM1 promoter reporter, primary screen, cell-based, SK-MEL-5, luciferase, single point | SK-MEL-5 TRPM1-promoter luciferase, 24 h; % of positive control, neutral wells = 0 | 300,000 compounds, 0.75% hits | activation, % at 12.5 µM | AID 588334, 2011;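 active means mean activation of at least 80% with every replicate also reaching 80%; inconclusive means mean reaches 80% but some replicate falls short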
Hits are given with their value.

For Cc1ccccc1N=C1SC(CC(=O)Nc2ccc3ccccc3c2)C(=O)N1Cc1ccccn1 (stereo not given) the results were esBAF inh inactive, HSF1 inh inactive, SMARCA2 act inactive, HSF1 activator 57, Wnt bcat act inactive and MITF TRPM1 HTS inactive.
O=[N+]([O-])c1ccc2nc(-c3ccccc3)oc2c1 was read as HSF1 inh inactive, SMARCA2 act inactive, HSF1 activator 62, Wnt bcat act inactive and MITF TRPM1 HTS inactive.
`O=C(Cc1cn2ccsc2n1)OCc1ccccc1` gave esBAF inh inactive, SMARCA2 act inactive, Wnt bcat act inactive and MITF TRPM1 HTS inactive.
For Cc1cc(C)nc(N/N=C/c2sccc2C)n1 the results were HSF1 inh inactive, SMARCA2 act inactive, HSF1 activator inactive, Wnt bcat act inactive and MITF TRPM1 HTS inactive.
For CCC1CCCN1Cn1cnc2c([nH]c3ccc(Cl)cc32)c1=O (stereo not given) the results were HSF1 inh inactive, SMARCA2 act 9.7, HSF1 activator inactive and MITF TRPM1 HTS inactive.
Screening Cc1cc(C)nc(NC(=O)c2ccc(Cl)c([N+](=O)[O-])c2)n1 returned HSF1 inh inactive, SMARCA2 act inactive, HSF1 activator inactive, Wnt bcat act inactive and MITF TRPM1 HTS inactive.
O=C(Nc1ccc(Cl)cc1)c1ccc(-c2ccccn2)s1 was read as esBAF inh inconclusive, HSF1 inh inactive, SMARCA2 act inactive, HSF1 activator inactive and Wnt bcat act 39.
CCCCC#Cc1cncc(C(=O)NN)c1 was read as esBAF inh inactive, HSF1 inh inactive, SMARCA2 act inactive, HSF1 activator inactive, Wnt bcat act inactive and MITF TRPM1 HTS inactive.
C/C(=N/NC(=O)c1cc2ccccc2cc1O)c1ccco1 was read as HSF1 inh inactive, SMARCA2 act inactive, HSF1 activator 93, Wnt bcat act inactive and MITF TRPM1 HTS inactive.
Screening O=C(Nc1ccc2ccccc2c1)c1ccccc1Cl returned esBAF inh inactive, SMARCA2 act inactive and Wnt bcat act 44.
COc1ccc(S(=O)(=O)Nc2ccncc2)c(C)c1C was read as esBAF inh inactive, HSF1 inh inactive, SMARCA2 act inactive, HSF1 activator 60, Wnt bcat act inactive and MITF TRPM1 HTS inactive.
Screening Cc1ccc(OCc2cc(C(=O)N3CCC(c4ccccc4Cl)C3)no2)cc1C (stereo not given) returned esBAF inh 57, HSF1 inh inactive, SMARCA2 act inactive, HSF1 activator inactive, Wnt bcat act inactive and MITF TRPM1 HTS inactive.
`CC1CCCCN1C(=S)NCCc1ccccc1` (stereo not given) gave esBAF inh inactive, HSF1 inh inactive, SMARCA2 act inactive, HSF1 activator inactive and Wnt bcat act 36.8.
For CCCCNS(=O)(=O)c1cc(-c2nn(C)c(=O)c3ccccc23)ccc1C the results were esBAF inh inactive, HSF1 inh inactive, SMARCA2 act inactive, HSF1 activator inactive, Wnt bcat act inactive and MITF TRPM1 HTS inactive.
`Cc1c(/C(O)=C2\C(=O)C(=O)N(CCN(C)C)C2c2ccco2)cnn1-c1ccccc1` (stereo not given) gave esBAF inh inactive, HSF1 inh inactive, SMARCA2 act inactive and HSF1 activator inactive.
For Cc1ccsc1C(=O)NNC(=O)C1CCCCC1C(=O)O (stereo not given) the results were esBAF inh inactive, HSF1 inh inactive, SMARCA2 act inactive, HSF1 activator inactive and MITF TRPM1 HTS inactive.
For O=C(O)c1ccccc1C(=O)Nc1cc(-c2ccccc2)[nH]n1 the results were esBAF inh inactive, HSF1 inh inactive, SMARCA2 act inactive, HSF1 activator inactive, Wnt bcat act inactive and MITF TRPM1 HTS inactive.
`C[C@H](CO)N1C[C@H](C)[C@H](CN(C)Cc2ccc(Cl)c(Cl)c2)Oc2c(NC(=O)C3CCOCC3)cccc2C1=O` gave esBAF inh inactive.
Screening CC(C)CN(C(=O)CCNC(=O)c1ccccc1Cl)C1CCS(=O)(=O)C1 (stereo not given) returned esBAF inh inactive, SMARCA2 act inactive, Wnt bcat act 32.4 and MITF TRPM1 HTS inactive.
NS(=O)(=O)c1ccc(CCNC(=O)CSc2nc3ccsc3c(=O)n2Cc2ccccn2)cc1 was read as esBAF inh inactive, SMARCA2 act inactive and Wnt bcat act 35.8.
CCn1c(-c2ccc(F)cc2)cnc1SCC(=O)N1CCc2ccccc21 was read as HSF1 inh inactive and HSF1 activator 70.
Screening CC(C)C(C(=O)NCc1ccccc1)N(CC1CCCO1)C(=O)CNS(=O)(=O)c1ccccc1 (stereo not given) returned esBAF inh inactive, HSF1 inh inactive, SMARCA2 act inactive, HSF1 activator 83, Wnt bcat act inactive and MITF TRPM1 HTS inactive.
COc1ccc(-c2nnc3ccc(SCC(=O)NCC4CCCO4)nn23)cc1 (stereo not given) was read as esBAF inh inactive, HSF1 inh inactive, HSF1 activator 95, Wnt bcat act inactive and MITF TRPM1 HTS inactive.
For CCC(C)c1ccc(OCc2ccc(C(=O)O)o2)cc1 (stereo not given) the results were esBAF inh inactive, HSF1 inh -53, SMARCA2 act inactive, HSF1 activator inactive, Wnt bcat act inconclusive and MITF TRPM1 HTS inactive.
Screening CC1(CC(=O)N/N=C/c2ccc(OCc3ccc(Cl)cc3Cl)cc2)OCCCO1 returned esBAF inh inactive, HSF1 inh inactive, SMARCA2 act inactive, HSF1 activator 53.6 and MITF TRPM1 HTS inactive.
`C[C@@H]1CN([C@@H](C)CO)C(=O)c2cc(NC(=O)c3ccncc3)ccc2O[C@@H](C)CCCCO[C@H]1CN(C)Cc1ccccc1` gave esBAF inh inactive.
O=[N+]([O-])c1cc(-c2ncccn2)c([N+](=O)[O-])s1 was read as esBAF inh inactive, HSF1 inh inactive, SMARCA2 act inactive, HSF1 activator 97, Wnt bcat act inactive and MITF TRPM1 HTS inactive.
Screening Cc1csc(NC(=O)c2cccs2)n1 returned HSF1 inh inactive, SMARCA2 act inactive, HSF1 activator inactive and MITF TRPM1 HTS inactive.
`CCNc1oc(COc2cccc(C)c2)nc1C#N` gave esBAF inh 45, HSF1 inh inactive, SMARCA2 act inactive, HSF1 activator inactive and MITF TRPM1 HTS inactive.
CC(=O)N(C)C[C@@H]1Oc2ncc(-c3cncnc3)cc2C(=O)N([C@H](C)CO)C[C@@H]1C was read as esBAF inh inactive.
Nc1cc(N)nc(SCC(=O)N2CCc3ccccc32)n1 was read as esBAF inh inactive, HSF1 inh inactive, SMARCA2 act inactive, HSF1 activator inactive, Wnt bcat act inactive and MITF TRPM1 HTS inactive.
